Experimental data published in PubChem BioAssay AID1159580 (chemical genetic matrix, 2015).
“And” between values parts separate entries of the source, which are not always exact repeats. Equal entries are not always repeated. Among all 5,500 compounds or so, about 2,000 (36%) were called active. Not shown: some 18% with an inconclusive outcome. Cut-off read from the data, not from the text of the source: active = normalized growth mostly below about 0.91 (no sharp cut-off); inconclusive = no clear call, values can overlap the other calls; inactive = mostly above about 0.92. Some of the results follow.

Test: chemical genetic growth profiling, strain panel (AID 1159580);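 note: tested at 20 µM; growth read once vehicle control cultures reached saturation at 30 °C; 1 = growth at the plate median or of vehicle wells; lower values mean less growth of the strain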
Conditions: S. cerevisiae deletion strains, growth OD

Measured: normalized growth

Cc1cc(=O)n(-c2ccccc2)n1C
inactive: locus YAL013W, strain DEP1, hits give low values 1.02 | locus YAL021C, strain ccr4, hits give low values 0.962 | locus YAL026C, strain drs2, hits give low values 1 | locus YAL030W, strain snc1, hits give low values 1 | locus YBL061C, strain skt5, hits give low values 0.992 | locus YBR009C, strain hhf1, hits give low values 1.06 | locus YBR021W, strain FUR4, hits give low values 1 | locus YBR023C, strain chs3, hits give low values 0.987 | locus YBR171W, strain sec66, hits give low values 0.987 | locus YBR229C, strain ROT2, hits give low values 1.01 | locus YBR231C, strain swc5, hits give low values 1.01 | locus YBR279W, strain paf1, hits give low values 0.995 | locus YCL011C, strain gbp2, hits give low values 0.995 | locus YCL016C, strain dcc1, hits give low values 0.979 | locus YCL029C, strain bik1, hits give low values 0.996 | locus YCL061C, strain MRC1, hits give low values 0.981 | locus YCL069W, strain vba3, hits give low values 0.997 | locus YCR088W, strain abp1, hits give low values 0.991 | locus YDL005C, strain med2, hits give low values 0.991 | locus YDL035C, strain GPR1, hits give low values 1.04 | locus YDL040C, strain nat1, hits give low values 0.991 | locus YDL074C, strain BRE1, hits give low values 1.02 | locus YDL101C, strain DUN1, hits give low values 0.999 | locus YDL185W, strain tfp1, hits give low values 0.994 | locus YDL192W, strain arf1, hits give low values 0.989 | locus YDR001C, strain nth1, hits give low values 0.983 | locus YDR069C, strain doa4, hits give low values 1.02 | locus YDR101C, strain arx1, hits give low values 0.983 | locus YDR137W, strain rgp1, hits give low values 0.978 | locus YDR159W, strain sac3, hits give low values 1.01 | locus YDR162C, strain NBP2, hits give low values 1.04 | locus YDR195W, strain ref2 0.998 | locus YDR297W, strain sur2, hits give low values 0.99 | locus YDR318W, strain mcm21, hits give low values 0.989 | locus YDR334W, strain swr1, hits give low values 0.986 | locus YDR335W, strain msn5, hits give low values 0.992 | locus YDR388W, hits give low values 0.986 | locus YDR392W, strain spt3, hits give low values 0.94 | locus YDR502C, strain sam2, hits give low values 0.994 | locus YEL003W, strain gim4, hits give low values 1 | locus YEL037C, strain rad23, hits give low values 0.995 | locus YEL061C, strain CIN8 (second series), hits give low values 0.99 | locus YEL061C, strain CIN8, hits give low values 1 | locus YER015W, strain faa2, hits give low values 0.985 | locus YER016W, strain bim1, hits give low values 0.996 | locus YER110C, hits give low values 0.987 | locus YER111C, strain swi4, hits give low values 0.984 | locus YER155C, strain BEM2 (second series), hits give low values 1.01 | locus YER155C, strain BEM2, hits give low values 1 | locus YER167W, strain BCK2, hits give low values 1.02 | locus YFR010W, strain ubp6, hits give low values 1 | locus YGL078C, strain dbp3, hits give low values 0.982 | locus YGL086W, strain mad1, hits give low values 0.989 | locus YGL167C, strain pmr1, hits give low values 0.996 | locus YGL173C, strain kem1, hits give low values 0.992 | locus YGL227W, strain vid30, hits give low values 0.993 | locus YGL240W, strain doc1, hits give low values 1 | locus YGL248W, strain PDE1, hits give low values 0.999 | locus YGL253W, strain hxk2, hits give low values 0.975 | locus YGR078C, strain PAC10, hits give low values 1 | locus YGR135W, strain pre9, hits give low values 1 | locus YGR229C, strain SMI1, hits give low values 1.04 | locus YGR252W, strain gcn5, hits give low values 1 | locus YHR013C, strain ard1, hits give low values 0.982 | locus YHR027C, strain rpn1, hits give low values 1.02 | locus YHR030C, strain SLT2, hits give low values 1.01 and 0.973 | locus YHR079C, strain IRE1 (second series), hits give low values 0.984 | locus YHR079C, strain IRE1, hits give low values 1.03 | locus YHR094C, strain hxt1, hits give low values 0.986 | locus YHR129C, strain ARP1, hits give low values 1.01 | locus YHR142W, strain chs7, hits give low values 0.963 | locus YHR200W, strain rpn10, hits give low values 1 | locus YIL066C, strain RNR3, hits give low values 1.04 | locus YIL073C, strain SPO22, hits give low values 1.03 | locus YIL125W, strain kgd1, hits give low values 0.986 | locus YIR030C, strain dcg1, hits give low values 0.987 | locus YJL095W, strain BCK1 (second series), hits give low values 0.999 | locus YJL095W, strain BCK1, hits give low values 1 and 1.01 | locus YJL115W, strain asf1, hits give low values 0.994 | locus YJL129C, strain trk1, hits give low values 0.978 | locus YJL134W, strain LCB3, hits give low values 1.01 | locus YJL154C, strain vps35, hits give low values 0.991 | locus YJL164C, strain tpk1, hits give low values 1.02 | locus YJL166W, strain qcr8, hits give low values 0.953 | locus YJL168C, strain set2, hits give low values 0.983 | locus YJL187C, strain SWE1 (second series), hits give low values 0.987 | locus YJL187C, strain SWE1, hits give low values 0.996 | locus YJR043C, strain POL32, hits give low values 1.04
